In the library only some 7.8% were active in any assay of this set; here they are far more common.
VACV mCherry inh: vaccinia inhibition (mCherry reporter). Potency, µM (titrated, usually from 36.5 µM), for inactives: at the highest dose activity change, negative = inhibition, hits mostly inhibitors. AID 720579. actives 0.63% (n = 310,000). Vaccinia virus mCherry reporter infection, fluorescence; calls by dose curve; tested in A549 cells; note: potency is the fitted concentration of half-maximal effect; nearly all actives have a fitted effect of over 35% in size
LASV entry inh: inhibitors of Lassa virus binding or cell entry; actives 1.2% (n = 300,000); Potency, µM (highest dose often 37.9 µM), for the others: at the highest dose activity change, negative = inhibition, actives largely listed as inhibitors; Lassa virus pseudotype entry inhibition, cell reporter; AID 540256; calls by dose curve; tested in HEK293 cells; note: potency is the fitted concentration of half-maximal effect; nearly all actives have a fitted effect of over 50% in size
HCMV inh: human cytomegalovirus inhibition; actives 4.5% (n = 410,000); HFF cells, HCMV-luciferase reporter, 72 h; stronger effect = lower value; activity change, negative = inhibition, % at 57.5 µM; in the data active = activity change below about -60%; inconclusive = no clear call, values can overlap the other calls; inactive = above about -39%
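Screen run at 2 compound doses on HFFs infected with reporter HCMV, MOI 1 PFU/cell. Luciferase activity from cell lysates at 72 h post infection gave inhibition relative to buffer-only and Salinomycin wells.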
HCV inhibitor: blocks hepatitis C virus; Huh7.5.1 HCVcc-Cre infection, luciferase reporter, 44 h; Potency, µM (titrated, usually from 41.8 µM), for the others: at the highest dose activity change, negative = inhibition, hits mostly inhibitors; actives 3.4% (n = 340,000); AID 651820; active = well fitted inhibition curve with a large enough effect; inconclusive = small, poorly fitted or top-dose-only effect, or another doubt; inactive = no such curve, though single readings can be large or run the other way; note: potency is the fitted concentration of half-maximal effect
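Reporter virus HCVcc-Cre (~0.5 moi) infects cells exposed to compound; seeding density 1,000 cells/well with 4 h settling beforehand. Luminescence, 15 sec read, taken 44 h post-infection following a 15 min RT substrate incubation.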
MARV entry inh: blocks Marburg virus binding to or entry into cells. Marburg virus pseudotyped entry inhibition, cell reporter. Potency, µM (titrated, usually from 37.8 µM), without a hit: at the highest dose activity change, negative = inhibition, hits mostly inhibitors. actives 1.8% (n = 300,000); calls by dose curve; tested in HEK293 cells; note: potency is the fitted concentration of half-maximal effect
Vaccinia Venus: inhibitors of vaccinia virus (Venus reporter). Vaccinia virus Venus reporter expression, fluorescence. Potency, µM (series often up to 36.5 µM), for the others: top-dose activity change, negative = inhibition, most hits filed as inhibitors. actives 0.46% (n = 330,000). AID 720580; calls by dose curve; tested in A549 cells; note: potency is the fitted concentration of half-maximal effect; nearly all actives have a fitted effect of over 30% in size
* marks the source's active call; other numbers are inactive results; i = inactive; ? = inconclusive; . = no result shown; + = active, no number; ! = not confirmed by another sample; [ ] = dose if it differs, or a comment. % is set by controls: 0 for no effect and ±100 for the full control effect.

SMILES	VACV mCherry inh	LASV entry inh	HCMV inh	HCV inhibitor	MARV entry inh	Vaccinia Venus
O=C(CCc1ccccc1)NNC(=S)NC(=O)c1ccccc1	-4%	-25%	-101*	-2%	?	-10%
C1COC(NC(C2CC2)C2CC2)=N1	-11%	-3%	-25	11%[8.37 µM]	11µM*!	-8%
CN1NC(=O)CC1c1ccccc1 (stereo not given)	-19%	-12%[46.1 µM]	-3	-14%	15%[46.1 µM]	4%
O=C(COC(=O)CNC(=O)c1ccco1)Nc1ncc(Cl)cc1Cl	.	.	-100*	5%	.	.
O=C(CSc1n[nH]c(=O)n1C1CC1)Nc1cc(Cl)ccc1Oc1ccccc1	.	?	0	?	8.2µM*	.
COc1ccc(NC(=O)Nc2nc(C(N)Cc3ccc(C(F)(F)F)cc3)cs2)cc1 (stereo not given)	-16%	.	-103*	.	.	-26%
COc1ccc(CCNC(=O)Cn2c(C)c3cnn(-c4ccccc4)c(=O)c3c2C)cc1OC	-15%	?	2	.	5%[46.1 µM]	-11%
O=C(c1ccoc1)N1CCN(c2cc(-c3ccco3)nc3cc(-c4ccccc4)nn23)CC1	?	.	-73*	.	.	?
COc1ccc(-c2cc(NC=O)c3ncc(-c4cccc(C(C)=O)c4)n3c2)cc1	13µM*	.	18	.	.	?
Cn1cc([N+](=O)[O-])c(C(=O)Nc2ccc3c(C(F)(F)F)cc(=O)oc3c2)n1	.	.	-99*	?	.	.
C=C[C@@H]1c2cccc(C)c2N(S(=O)(=O)c2ccc(C)cc2)[C@H](c2ccccc2)C1(C#N)S(=O)(=O)c1ccccc1 (stereo not given in full)	i	.	-11	-22%	.	-25%
CCc1cccc2c(C(=O)CN3C(=O)NC4(CCCCCC4)C3=O)c[nH]c12	-12%	?	-87*	2.5µM*	?	?
COc1ccc(C(CC(=O)Nc2ccc(Br)cn2)N2Cc3ccccc3C2=O)cc1 (stereo not given)	-11%	-14%[46.1 µM]	?	.	.	-7%
COc1ccc(S(=O)(=O)N2CCCCCC2)cc1C(=O)N(C)Cc1ccc(C(C)(C)C)cc1	?	?	-15	14µM*	?	-28%
COc1cc(OC)cc(-c2cc3c(Nc4ccc(OC)nc4)nccc3n2C)c1	.	.	-31	.	.	.
Cc1cc(C)c2cccnc2c1O	-17%	.	.	.	.	-8%
Cc1ccc(NC(=O)C2(C)CCN2C(=O)Cc2ccc(-c3ccccc3)cc2)cc1 (stereo not given)	3%	.	-63*	.	.	-21%
COc1cc(CO)ccc1OCc1nnnn1-c1ccc(C)cc1	.	0%	-63*	-18%	14%	.
CC(C)c1cc(C(=O)N2CCCC(CCC(=O)N3CCN(c4ccccn4)CC3)C2)no1 (stereo not given)	14%	6%	-62*	?	-20%[46.1 µM]	-8%
COc1ccc(-n2c(SCC(=O)NC3CCCCC3)nc3c([nH]c4ccccc43)c2=O)cc1	-2%	12%[46.1 µM]	8	.	.	-2%
COc1ccc(CNC(=O)c2cnc(N3CCN(Cc4ccccc4C#N)C3=O)s2)cc1OC	.	.	0	.	.	.
Nc1ccc(C(=O)NN2C(=O)[C@H](Cl)C2c2ccc(Cl)cc2)cc1 (stereo not given in full)	?	11µM*	-7	10µM*	8.9µM*	?
C[C@@]1(c2ccco2)NC(=O)NC1=O	.	.	.	.	10%	.
Cc1ccc(C(=O)NC(=S)NNC(=O)c2ccccc2O)cc1	-10%	-27%	-81*	?	?	-5%
Cc1cccc(C(=O)Nc2ccc(C(=O)OCc3cc(=O)n4c(C)csc4n3)cc2)c1	-2%	-17%[46.1 µM]	2	.	.	-18%
SMILES	VACV mCherry inh	LASV entry inh	HCMV inh	HCV inhibitor	MARV entry inh	Vaccinia Venus
CCOC(=O)C1(Cc2cccc(OC)c2)CCN(Cc2cccc(OC)c2O)CC1	-22%	?	-73*	?	?	-10%
O=C(O)C1=C(O)CCCC1	.	.	.	.	2%	.
COCC1CCCN(Cc2ccc3c(c2)CN(C(=O)c2ccc(-c4ccc(C)o4)cc2)CCO3)C1 (stereo not given)	-12%	.	.	.	.	-10%
CCc1ccc(OCC(=O)Nc2ccc(-c3nc4ncccc4o3)cc2)cc1	-1%	0%[46.1 µM]	58	.	.	3%
COc1ccccc1/C=C\C(=O)O	-8%	.	.	.	.	-5%
CCOC(=O)c1ccc(CC2S/C(=C(\C#N)C(C)=O)NC2=O)cc1 (stereo not given)	22%	?	119	18%	?	109%
Cc1cc(C)c2c(CN(Cc3ccccc3)Cc3ccccc3)cc(=O)oc2c1	i	22µM*	?	.	.	1%
COC(=O)C1=C(C)N(Cc2ccccc2)C(=NCC2CC2)NC1c1cccc(C(F)(F)F)c1 (stereo not given)	.	.	.	.	11%[14.2 µM]	.
Cc1ccc(SCc2cc(=O)[nH]c(N3CCN(Cc4ccc5c(c4)OCO5)CC3)n2)cc1	.	8%	-63*	0%	3%[46.1 µM]	-8%
Fc1ccc(N=Cc2ccc[nH]2)cc1	-7%	18%	-29	10%	4%[46.1 µM]	-9%
COc1ccccc1-c1cc2nc(-c3ccccc3)cc(N3CCN(C(=O)c4ccoc4)CC3)n2n1	?	.	-103*	.	.	?
C/C=C/C(=O)OCC(=O)Nc1ccc(OC)c(Cl)c1	8.9µM*	-8%	-6	19%	2%	10µM*
COc1ccc(CNC(=O)Cc2c(C)c3c(cc(C)c4c(C)c(C)oc43)oc2=O)cc1	-16%	-3%[46.1 µM]	-13	.	1%[46.1 µM]	-10%
Cn1cc(-c2cc3n(n2)CCC(=O)N3CCCC(=O)NCc2ccc(Cl)cc2)c2ccccc21	24%	?	-38	.	.	-17%
CCOc1cc2[nH]c(=O)n(CCCCC(=O)N3CCCCCC3)c(=O)c2cc1OCC	.	?	-104*	11%	8%	.
CNS(=O)(=O)c1cn(CC(=O)Nc2cccc(C(F)(F)F)c2)cc1S(=O)(=O)NC	-8%	-1%[46.1 µM]	+	.	.	2%
CC(=O)c1cccc(-c2ccnc3c2CC(C(=O)Nc2ccc(Cl)c(C(F)(F)F)c2)O3)c1 (stereo not given)	-20%	.	-7	.	.	-16%
COCCOC(=O)C1=C(C)NC(SCC(=O)NC(C)(C)C)=C(C#N)C1c1ccco1 (stereo not given)	18%	-28%	-32	-10%	8%	-16%
Cc1ccc(NC(=O)Cc2ccc(-n3c(C)nc4cccnc43)cc2)cc1C	-22%	?	+	.	.	-19%
O=C1CN(C(=O)Cc2ccccc2)C(c2ccc(F)cc2)c2cc(Br)ccc2N1 (stereo not given)	-18%	?	15	.	10µM*	-17%
COc1ccccc1-c1oc2ccccc2c1C#CCCO	i	.	43	14µM*	.	-21%
O=C(c1cccc([N+](=O)[O-])c1)N1CCN(c2ccc(Nc3ccccc3)nn2)CC1	-13%	-15%[46.1 µM]	14	.	.	-10%
Cc1ccnc(NC(=O)c2ccc3c(c2)NC(=O)C(C)S3)c1 (stereo not given)	.	.	5	-21%	.	.
CCOc1ccc(CNC(=O)CCS(=O)(=O)c2cc3c4c(c2)CCN4C(=O)CC3)cc1OC	-8%	26%[46.1 µM]	0	.	.	-10%

Screening data (PubChem)
